This is part of a sample that, as a whole, favours compounds with a hit. Of some 83,000 tested, about 20% had one in any assay.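 Percent growth is the endpoint: 0 to 100 indicates growth inhibition (40 means 60% inhibition), 0 means no net growth, and negative values indicate cell death.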 Activity calls are given as the source filed them. Rule for the calls: active = growth percent below 10; inactive = the rest.

Consider 38 compounds from PubChem BioAssay (NCI).

The subject of one test is SK-MEL-2 melanoma. The test can be described thus: NCI-60 one-dose screen, 48 h (100 = growth as untreated, 0 = no growth, -100 = all killed). The following applies: 10 µM unless noted.
Take `CCC1S/C(=N\N=C(/C)c2cccs2)N(c2ccccc2)C1=O` (stereo unspecified): the growth is 141% (inactive).
Take `COc1ccc2c(c1)/C(=C/c1c(-c3cc(OC)c(OC)c(OC)c3Br)nc3sccn13)C(=O)N2`: the growth is 87.3% (inactive).
Same read-out and setting: then `N#CC(C#N)=C(C#N)c1c[nH]c2ccccc12`, with 90.9% (inactive); and `CNC(=O)NN`, with 119% (inactive); and `ClC1c2ccccc2CCc2ccccc21`, with 87.8% (inactive).
Regarding `COc1ccc(-c2cc3ccc(N(C)C)cc3nc2N)c(F)c1`, the growth was 47.9% (inactive).
Take `CCOC(=O)C(C)(CSSCC(C)(NC(=O)c1ccc2ccccc2c1)C(=O)OCC)NC(=O)c1ccc2ccccc2c1` (stereo unspecified): the growth is 107% (inactive).
On the same count and under the same terms, then `COc1ccc(-c2cc(-c3nnc(SC/C(=N\O)c4ccccc4)n3-c3ccccc3)c3ccccc3n2)cc1`, with 95.2% (inactive); and `CC(=O)Nc1ccc([I+]c2ccc([N+](=O)[O-])cc2)cc1`, with 103% (inactive); and `O=[N+]([O-])c1ccc(NS(=O)(=O)c2ccccc2)c2ccccc12`, with 12.1% (inactive).
Same read-out and setting: then `COc1ccc(-c2c(C#N)cnc(N)c2-c2nc3cc(C)c(C)cc3[nH]2)cc1`, with 41.4% (inactive); and `S=c1n(CNc2ccc(Cl)nn2)nc(-c2cc(Cl)cc(Cl)c2Cl)n1/N=C/c1ccc(Cl)cc1`, with 84.1% (inactive); and `Cc1ccc2c(c1)Nc1ccc(C)cc1C2(C)C`, with 88.9% (inactive).
For the compound `Clc1ccc2c(NCCNc3nc(Cl)nc4ccccc34)ccnc2c1`, the growth was -73.2% (active).
With `CN1CCN(Cn2nc(-c3cc(Cl)cc(Cl)c3Cl)n(/N=C/c3ccc(Cl)cc3)c2=S)CC1`, the growth is 97.6% (inactive).
Regarding `C=C1C(=O)O[C@H]2[C@H]1CC/C(COC(=O)c1ccc(Cl)nc1)=C\CC[C@@]1(C)O[C@@H]21`, the growth is 40.4% (inactive).
The same measure, in the same setting: then `COc1ccc(/C=N/C2=NNC(C)(c3ccccc3O)N2C(Cc2c[nH]c3ccccc23)C(=O)O)cc1` (stereo unspecified), with 20.2% (inactive); and `COc1ccc(/C=C/C(=O)/C=C(/C=C/c2ccc(OC)c(OC)c2OC)OB(F)F)c(OC)c1OC`, with 76% (inactive); and `Cc1cc(N2CCOCC2)nc(N(CCNc2ccnc3cc(Cl)ccc23)Cc2ccco2)n1`, with 23.3% (inactive).
`NN=C(c1ccc(Cl)cc1)c1ccc(Cl)cc1`: the growth was 121% (inactive).
Same read-out and setting: then `Cc1cc2c(cc1C)N(C(=O)CCl)CCN2C(=O)CCl`, with -68.1% (active); and `COc1cccc(/C=N/C(=S)NC2(C)C3CCC(C3)C2(C)C)c1O` (stereo unspecified), with 82.1% (inactive).
`CC(=O)c1cc2c(N)c(C(=O)Nc3cccc(Cl)c3)sc2nc1C`: the growth is 39% (inactive).
As for `CCOC(=O)c1cnc2c(OC)ccc(OC)c2c1Cl`, the growth is 127% (inactive).
With `CCOc1cccc(Nc2nc(N)nc3[nH]c4ccc(O)cc4c23)c1`, the growth is 90.2% (inactive).
Same read-out and setting: then `CC(C)CCC[C@@H](C)[C@H]1CC[C@H]2[C@@H]3CC=C4N(c5ccccc5)C(=O)CC[C@]4(C)[C@H]3CC[C@]12C`, with 101% (inactive); and `C=C(C)[C@@H]1C/C=C(\COC(=O)[C@H](OC(C)=O)C(NC(=O)c2ccccc2)c2ccccc2)CC[C@H]2O[C@]2(C)CC/C=C(\C)CC1` (stereo partly specified), with 76.2% [5 µM] (inactive).
On the same count and under the same terms, then `C/C(=N/NC(=O)Cn1c2ccccc2c2ccncc21)c1cccs1`, with 96.6% (inactive).
Still for that read-out and setting: then `CC(=S)Nc1ccccc1`, with 97.3% (inactive); and `Nc1ccc(S(=O)(=O)Nc2cc(I)cc(I)c2)cc1`, with 97.7% (inactive).
Take `Cc1cn([C@]2(CF)O[C@H](CO)C2C)c(=O)[nH]c1=O` (stereo partly specified): the growth was 98.3% (inactive).
On to `COc1cc(NC(C)CCCN2C(=O)c3ccccc3C2=O)c2nccc(C)c2c1OC` (stereo unspecified), for which the growth was 87.6% (inactive).
Consider `O=C(O)c1ccccc1C(=O)c1ccc(I)cc1`, for which the growth is 91.2% (inactive).
With `CC(C(=O)O)N1C(N)=NNC1c1ccccc1O` (stereo unspecified), the growth is 99.7% (inactive).
With `COc1ccc(C2=NN(C(=O)COc3ccc(Cl)cc3)C(O)(c3cc(F)c(Cl)cc3Cl)C2)cc1OC` (stereo unspecified), the growth is 68.3% (inactive).
The same measure, in the same setting: then `CCCCNC(=O)Oc1ccc(/C(=C(/CC)Cc2ccccc2)c2ccc(OCCCN(C)C)cc2)cc1`, with 86.8% (inactive).
Regarding `COc1ccc(C(=O)Cn2cnc3c(Nc4cc(C(=O)Nc5ccc(N6CCN(CCO)CC6)cc5)ccc4C)ncnc32)cc1`, the growth was 100% (inactive).
Consider `COc1cc(NC(=O)c2cc(OC)c3ccn(C)c3c2)cc2c1C[C@]1(C)CC[C@@H](O)C(C)(C)[C@H]1O2`, for which the growth is 31.1% (inactive).

A further test deals with EKVX NSCLC. Described as above. The following applies: 10 µM unless noted.
Take `CCC1S/C(=N\N=C(/C)c2cccs2)N(c2ccccc2)C1=O` (stereo unspecified): the growth is 105% (inactive).
Same read-out and setting: then `COc1ccc2c(c1)/C(=C/c1c(-c3cc(OC)c(OC)c(OC)c3Br)nc3sccn13)C(=O)N2`, with 84.6% (inactive); and `N#CC(C#N)=C(C#N)c1c[nH]c2ccccc12`, with 73% (inactive); and `CNC(=O)NN`, with 91.5% (inactive).
On to `ClC1c2ccccc2CCc2ccccc21`, for which the growth was 94% (inactive).
For the compound `COc1ccc(-c2cc3ccc(N(C)C)cc3nc2N)c(F)c1`, the growth is 32.2% (inactive).
Turning to `CCOC(=O)C(C)(CSSCC(C)(NC(=O)c1ccc2ccccc2c1)C(=O)OCC)NC(=O)c1ccc2ccccc2c1` (stereo unspecified), the growth is 90.3% (inactive).
`COc1ccc(-c2cc(-c3nnc(SC/C(=N\O)c4ccccc4)n3-c3ccccc3)c3ccccc3n2)cc1`: the growth was 103% (inactive).
Consider `CC(=O)Nc1ccc([I+]c2ccc([N+](=O)[O-])cc2)cc1`, for which the growth was 88.7% (inactive).
For `O=[N+]([O-])c1ccc(NS(=O)(=O)c2ccccc2)c2ccccc12`, the growth was 38.2% (inactive).
For `COc1ccc(-c2c(C#N)cnc(N)c2-c2nc3cc(C)c(C)cc3[nH]2)cc1`, the growth was 63% (inactive).
On the same count and under the same terms, then `S=c1n(CNc2ccc(Cl)nn2)nc(-c2cc(Cl)cc(Cl)c2Cl)n1/N=C/c1ccc(Cl)cc1`, with 91.3% (inactive); and `Cc1ccc2c(c1)Nc1ccc(C)cc1C2(C)C`, with 87.8% (inactive).
On the same count and under the same terms, then `Clc1ccc2c(NCCNc3nc(Cl)nc4ccccc34)ccnc2c1`, with -9.06% (active); and `CN1CCN(Cn2nc(-c3cc(Cl)cc(Cl)c3Cl)n(/N=C/c3ccc(Cl)cc3)c2=S)CC1`, with 118% (inactive).
The same measure, in the same setting: then `C=C1C(=O)O[C@H]2[C@H]1CC/C(COC(=O)c1ccc(Cl)nc1)=C\CC[C@@]1(C)O[C@@H]21`, with 10.2% (inactive).
For the compound `COc1ccc(/C=N/C2=NNC(C)(c3ccccc3O)N2C(Cc2c[nH]c3ccccc23)C(=O)O)cc1` (stereo unspecified), the growth was 27.5% (inactive).
On the same count and under the same terms, then `COc1ccc(/C=C/C(=O)/C=C(/C=C/c2ccc(OC)c(OC)c2OC)OB(F)F)c(OC)c1OC`, with 65.8% (inactive).
Take `Cc1cc(N2CCOCC2)nc(N(CCNc2ccnc3cc(Cl)ccc23)Cc2ccco2)n1`: the growth was 56.7% (inactive).
`NN=C(c1ccc(Cl)cc1)c1ccc(Cl)cc1`: the growth is 108% (inactive).
On the same count and under the same terms, then `Cc1cc2c(cc1C)N(C(=O)CCl)CCN2C(=O)CCl`, with -23% (active); and `COc1cccc(/C=N/C(=S)NC2(C)C3CCC(C3)C2(C)C)c1O` (stereo unspecified), with 102% (inactive).
On the same count and under the same terms, then `CC(=O)c1cc2c(N)c(C(=O)Nc3cccc(Cl)c3)sc2nc1C`, with 76.5% (inactive).
`CCOC(=O)c1cnc2c(OC)ccc(OC)c2c1Cl`: the growth is 115% (inactive).
On the same count and under the same terms, then `CCOc1cccc(Nc2nc(N)nc3[nH]c4ccc(O)cc4c23)c1`, with 27.8% (inactive); and `CC(C)CCC[C@@H](C)[C@H]1CC[C@H]2[C@@H]3CC=C4N(c5ccccc5)C(=O)CC[C@]4(C)[C@H]3CC[C@]12C`, with 96.7% (inactive); and `C=C(C)[C@@H]1C/C=C(\COC(=O)[C@H](OC(C)=O)C(NC(=O)c2ccccc2)c2ccccc2)CC[C@H]2O[C@]2(C)CC/C=C(\C)CC1` (stereo partly specified), with 64.5% [5 µM] (inactive).
With `C/C(=N/NC(=O)Cn1c2ccccc2c2ccncc21)c1cccs1`, the growth was 103% (inactive).
Still for that read-out and setting: then `CC(=S)Nc1ccccc1`, with 87.3% (inactive).
Turning to `Nc1ccc(S(=O)(=O)Nc2cc(I)cc(I)c2)cc1`, the growth is 124% (inactive).
On to `Cc1cn([C@]2(CF)O[C@H](CO)C2C)c(=O)[nH]c1=O` (stereo partly specified), for which the growth was 106% (inactive).
As for `COc1cc(NC(C)CCCN2C(=O)c3ccccc3C2=O)c2nccc(C)c2c1OC` (stereo unspecified), the growth was 98.4% (inactive).
As to `O=C(O)c1ccccc1C(=O)c1ccc(I)cc1`, the growth is 97.5% (inactive).
On the same count and under the same terms, then `CC(C(=O)O)N1C(N)=NNC1c1ccccc1O` (stereo unspecified), with 50.6% (inactive); and `COc1ccc(C2=NN(C(=O)COc3ccc(Cl)cc3)C(O)(c3cc(F)c(Cl)cc3Cl)C2)cc1OC` (stereo unspecified), with 61.6% (inactive); and `CCCCNC(=O)Oc1ccc(/C(=C(/CC)Cc2ccccc2)c2ccc(OCCCN(C)C)cc2)cc1`, with 67.5% (inactive).
Consider `COc1ccc(C(=O)Cn2cnc3c(Nc4cc(C(=O)Nc5ccc(N6CCN(CCO)CC6)cc5)ccc4C)ncnc32)cc1`, for which the growth is 99% (inactive).
Same read-out and setting: then `COc1cc(NC(=O)c2cc(OC)c3ccn(C)c3c2)cc2c1C[C@]1(C)CC[C@@H](O)C(C)(C)[C@H]1O2`, with 65.2% (inactive).
